Measurements from PubChem BioAssay (NCI).
This is part of a sample that, as a whole, favours compounds with a hit. Of some 83,000 tested, about 20% had one in any assay.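 Interpretation: 100, growth as untreated; towards 0, rising growth inhibition; 0, no net growth; 0 to -100, cell death. Compounds scoring below 10 were considered active.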 A number with no mark means an inactive call. Activity calls are given as the source filed them.

Each molecule was assayed on HL-60(TB) leukemia (assay: NCI-60 one-dose screen, 48 h (100 = growth as untreated, 0 = no growth, -100 = all killed)). Settings: 10 µM unless noted.

Compound	growth
O=C(CC1Sc2ccccc2NC1=O)NNc1cccc(Cl)c1Cl (configuration not stated)	9.18% (active)
O=C1Nc2ccccc2/C1=N/N1C(=O)CN(CCCl)C1=O	96.3%
Nc1cc2c(cc1Cl)-c1ccc(Cl)cc1C2=O	75.7%
COc1ccc(-c2nc(SCC(=O)Nc3ccc(C(=O)/C=C/c4ccc(Cl)cc4)cc3)[nH]c(=O)c2C#N)cc1	105%
COc1cc(/C=C/C(=O)CC(=O)/C=C/c2ccc(O)c(OC)c2)ccc1O	0.358% (active)
O=C(O)C(O)C(O)C(=O)O.[NH-]C1CCCCC1[NH-].[Pt+2] (configuration not stated)	104%
O=C(Nc1cccnc1Nc1ccc(Cl)cc1)c1cn(Cc2ccc(F)cc2)nn1	109%
CCN1C(=O)C(C)C=C(C)C=C1C (configuration not stated)	94.4%
CC1=C[C@H]2c3c(c(O)c(O)c4oc(-c5ccccc5)cc(=O)c34)[C@H](c3cc(O)c(O)c4oc(-c5ccccc5)cc(=O)c34)[C@H]2C(C)(C)C1	-30.1% (active)
CC(C)CCC[C@@H](C)[C@H]1CC[C@H]2[C@@H]3CC=C4N(c5ccccc5)C(=O)CC[C@]4(C)[C@H]3CC[C@]12C	90.9%
COc1ccc(C(=O)OC2C(OC3C(O)COC(O[C@H]4C[C@H]5[C@@H]6CC=C7C[C@@H](O)CC[C@]7(C)[C@H]6CC[C@]5(C)[C@H]4[C@H](C)C(=O)CCC(C)C)C3OC(N)=O)OCC(O)C2O)cc1 (some centres not stated)	-36.9% (active)
Cc1ccc2c(c1)=C/C(=C\c1cc(-c3ccccc3)oc1O)C(=O)N=2	98%
